± gives the standard deviation.
Assays:
Conditions in all cases: modulator concentration 10 µM
[1] = tested on: RAW-Dual (murine macrophage reporter line); assay: NF-kB reporter (SEAP) activity fold change vs agonist alone; higher = enhanced NF-kB activity
Procedure, shortened: (§1)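 RAW-Dual murine macrophage reporter cells were plated at 50 000 per well in 384-well plates, pin-transferred compound to 10 μM final, and pre-incubated for 1 hour at 37 °C before a PRR agonist was added and the cells incubated overnight. NF-κB activity was read from supernatant SEAP with QUANTI-Blue at 620 nm absorbance, and IRF activity from Lucia luciferase with QUANTI-Luc by luminescence. Each signal was expressed as fold change by dividing by the mean agonist-only control on the same plate. Two replicate plates were averaged, with errors obtained by propagation.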

[2] = tested on: RAW-Dual (murine macrophage reporter line); assay: IRF reporter (Lucia luciferase) activity fold change vs agonist alone; higher = enhanced IRF activity
Procedure, shortened: as §1

[3] = tested on: RAW-Dual (murine macrophage reporter line); assay: viability score (confluency relative to resting cells, overnight) (fraction); higher = more viable, active = viable (0.7 or more)
Procedure, shortened: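 RAW-Dual macrophages in 384-well plates were incubated overnight with compound, final concentration 10 μM. Confluency images from IncuCyte were processed in IncuCyte software into two masks covering all imaged wells. The viability score is each well's confluency relative to resting cells, and a compound met the cutoff when both masks exceeded 70% of resting cells.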

[4] = agonist: CpG ODN 1826 0.5 ug/mL

| Compound | NF-kB reporter [1, 4] | NF-kB reporter ([1]; agonist: LPS 0.1 ug/mL) | NF-kB reporter ([1]; agonist: MPLA […]) | IRF reporter ([2]; agonist: 3'3'-cGAMP 10 ug/mL) | IRF reporter ([2]; agonist: LPS 0.1 ug/mL) | IRF reporter ([2]; agonist: MPLA […]) | viability score [3] |
| --- | --- | --- | --- | --- | --- | --- | --- |
| CCCOc1ccc(-c2ccc(-c3nc(Cc4ccc(OC)c(OC)c4)no3)cc2)cc1 | 0.763 ± 0.062 | 0.972 ± 0.046 | 1.04 ± 0.097 | 0.978 ± 0.048 | 1.08 ± 0.063 | 1.12 ± 0.12 | 1.01 (active) |
| O=C(NCC(O)(c1ccccc1)C(F)(F)F)c1ccc(Br)o1 (configuration not stated) | 0.943 ± 0.054 | 0.86 ± 0.12 | 0.929 ± 0.036 | 0.858 ± 0.038 | 1.04 ± 0.065 | 1.05 ± 0.15 | 0.948 (active) |
| C[C@@H](O)[C@H]1C(=O)N2C(C(=O)O)=C(SCCNC=N)C[C@H]12 [Prestw-519] | 1.17 ± 0.11 | 0.986 ± 0.13 | 0.951 ± 0.036 | 0.981 ± 0.043 | 0.96 ± 0.044 | 0.928 ± 0.092 | 0.994 (active) |
| O=C(Cc1ccccc1)NC(NC(=S)Nc1ccc(O)cc1)C(Cl)(Cl)Cl (configuration not stated) | 0.88 ± 0.075 | 0.818 ± 0.098 | 1.06 ± 0.1 | 0.935 ± 0.032 | 1.29 ± 0.24 | 1.57 ± 0.33 | 1.02 (active) |
| Cc1ccc(COc2cccc(C=C3SC(=S)NC3=O)c2)cc1 | 0.611 ± 0.06 | 0.803 ± 0.13 | 0.992 ± 0.088 | 0.793 ± 0.08 | 1.18 ± 0.069 | 1.3 ± 0.11 | 1.02 (active) |
| COc1cc(O)c(C(=O)Nc2nc(C(=O)NCCN(C(C)C)C(C)C)cs2)cc1OC | 1.25 ± 0.33 | 1.01 ± 0.073 | 1.13 ± 0.087 | 0.997 ± 0.038 | 0.907 ± 0.1 | 0.973 ± 0.18 | 0.994 (active) |
| CCOc1ccccc1NC(=O)NCc1sc(-c2ccccc2Cl)nc1C | 0.768 ± 0.19 | 1.07 ± 0.058 | 0.98 ± 0.072 | 0.89 ± 0.048 | 0.926 ± 0.17 | 0.898 ± 0.11 | 1 (active) |
| Cl.Cl.O=C1c2c(O)ccc(O)c2C(=O)c2c(NCCNCCO)ccc(NCCNCCO)c21 | 0.0718 ± 0.0057 | 0.065 ± 0.0036 | 0.125 ± 0.011 | 0.0431 ± 0.0042 | 0.0592 ± 0.012 | 0.0943 ± 0.0079 | 0.388 (inactive) |
| Cn1cnc([N+](=O)[O-])c1Sc1ncnc2nc[nH]c12 | 1.1 ± 0.2 | 0.844 ± 0.23 | 0.983 ± 0.077 | 0.934 ± 0.031 | 1.2 ± 0.33 | 0.986 ± 0.23 | 0.983 (active) |
| CCOC(=O)C1=C(COCCN)NC(C)=C(C(=O)OC)C1c1ccccc1Cl.O=S(=O)(O)c1ccccc1 (configuration not stated) | 0.921 ± 0.14 | 1.33 ± 0.18 | 3.73 ± 0.3 | 0.449 ± 0.058 | 1.55 ± 0.2 | 5.89 ± 1.2 | 0.0981 (inactive) |
| Cc1ccccc1Oc1ccc(S(=O)(=O)N2CCCC2)cc1 | 0.68 ± 0.03 | 1.02 ± 0.14 | 0.922 ± 0.061 | 0.385 ± 0.018 | 1.03 ± 0.14 | 1.22 ± 0.26 | 0.953 (active) |
| CC(C)(C)C(=O)OCOP(=O)(COCCn1cnc2c(N)ncnc21)OCOC(=O)C(C)(C)C | 1.69 ± 0.25 | 1.36 ± 0.11 | 1.65 ± 0.1 | 1.81 ± 0.096 | 5.89 ± 0.5 | 3.2 ± 0.43 | 0.788 (active) |
| CC(Oc1cccc(Cl)c1)C(=O)Nc1nncs1 (configuration not stated) | 0.999 ± 0.082 | 0.972 ± 0.054 | 0.967 ± 0.058 | 0.947 ± 0.023 | 1.28 ± 0.18 | 1.05 ± 0.2 | 1.01 (active) |
| O=C(COc1ccc(Cl)cc1)Nc1ccc(OC(F)(F)F)cc1 | 1.03 ± 0.069 | 1 ± 0.078 | 0.943 ± 0.043 | 0.989 ± 0.072 | 0.973 ± 0.1 | 0.88 ± 0.18 | 0.993 (active) |
| COC(=O)C1=CN(CC2CCCO2)C=C(C(=O)OC)C1c1ccc(F)cc1 (configuration not stated) | 1.06 ± 0.065 | 0.875 ± 0.069 | 1.22 ± 0.063 | 0.886 ± 0.062 | 0.95 ± 0.046 | 0.961 ± 0.13 | 0.996 (active) |
| CC#CCn1c(N2CCC[C@@H](N)C2)nc2c1c(=O)n(Cc1nc(C)c3ccccc3n1)c(=O)n2C | 1.05 ± 0.14 | 1.13 ± 0.22 | 1.02 ± 0.064 | 0.944 ± 0.035 | 1.34 ± 0.38 | 1.14 ± 0.16 | 1.01 (active) |
| CN1CCN(C2=C(Cl)C(=O)N(c3ccc(Cl)c(Cl)c3)C2=O)CC1 | 0.902 ± 0.11 | 1.01 ± 0.091 | 0.759 ± 0.045 | 0.524 ± 0.016 | 1.54 ± 0.28 | 1.24 ± 0.21 | 1.01 (active) |
| CC(=NNC(N)=S)C1=CC(C)(C)CCC1 | 0.744 ± 0.061 | 0.985 ± 0.062 | 1.06 ± 0.13 | 0.462 ± 0.012 | 1.17 ± 0.19 | 0.978 ± 0.2 | 1.01 (active) |
| COc1ccc2c3c([nH]c2c1)C(=O)CCC3 | 1.43 ± 0.11 | 0.785 ± 0.066 | 1.12 ± 0.11 | 0.732 ± 0.067 | 0.561 ± 0.12 | 0.464 ± 0.11 | 0.843 (active) |
| Cc1ccc(C23CC4CC(CC(CN)(C4)C2)C3)cc1C.Cl | 0.652 ± 0.44 | 0.309 ± 0.056 | 1.08 ± 0.35 | 0.11 ± 0.0065 | 0.32 ± 0.1 | 0.256 ± 0.11 | 0.51 (inactive) |
| COc1ccccc1OCC(O)CN1CCN(CC(=O)Nc2c(C)cccc2C)CC1.Cl.Cl (configuration not stated) | 0.724 ± 0.11 | 0.982 ± 0.19 | 0.991 ± 0.064 | 0.908 ± 0.064 | 1.05 ± 0.23 | 0.931 ± 0.16 | 0.991 (active) |
| Cl.Nc1c(Br)cc(Br)cc1CNC1CCC(O)CC1 (configuration not stated) | 0.911 ± 0.074 | 0.95 ± 0.1 | 1.04 ± 0.03 | 0.908 ± 0.065 | 0.94 ± 0.096 | 0.999 ± 0.079 | 0.998 (active) |
| CSc1ccccc1NC(=O)C1CCCN(c2ccc(-n3cncn3)nn2)C1 (configuration not stated) | 0.991 ± 0.073 | 1.04 ± 0.099 | 1.18 ± 0.063 | 0.973 ± 0.077 | 1.23 ± 0.22 | 1.43 ± 0.37 | 0.995 (active) |
| CCN(CC)C(=O)C(=Cc1ccc(Br)cc1)NC(=O)c1ccccc1OC | 1.06 ± 0.084 | 1.09 ± 0.11 | 1.09 ± 0.075 | 1.14 ± 0.028 | 1.61 ± 0.25 | 1.28 ± 0.12 | 1.01 (active) |
| CCOC(=O)C1C(=O)NC(SCC(N)=O)=C(C#N)C1c1ccccc1OCC (configuration not stated) | 0.936 ± 0.052 | 0.994 ± 0.063 | 0.926 ± 0.07 | 1 ± 0.072 | 1.25 ± 0.083 | 1.03 ± 0.098 | 1 (active) |
| CS(=O)(=O)N(CC(=O)NCCSCc1cccc(Cl)c1)c1ccc(Cl)cc1 | 0.893 ± 0.093 | 0.962 ± 0.079 | 0.964 ± 0.044 | 0.904 ± 0.13 | 1.07 ± 0.062 | 0.902 ± 0.081 | 1 (active) |
